Measurements taken from PubChem BioAssay (Tox21).
Records with an inconclusive call do not appear. Calls of active or inactive are those of the source. Unless noted, calls come from the whole dose curve.

How the values were obtained:
[1] = Nuclear factor erythroid 2-related factor 2/antioxidant responsive element (Nrf2/ARE) small molecule agonists: qHTS cell viability counter screen in human keratinocytes (AID 1919968; active = well fitted curve in the direction sought with a large enough effect in the repeat runs; an effect the other way counts as inactive or inconclusive; note: nearly all actives have a fitted effect of over 55% in size; note: potency is the fitted concentration of half-maximal effect)
Method in brief: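 In human HaCaT keratinocytes stably expressing an ARE-driven luciferase, compound exposure lasted 23 h at 37 C under 5% CO2. Viable cells are quantified with a protease-based fluorogenic reagent (CellTiter-Fluor) read 1 h after addition.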

[2] = Nuclear factor erythroid 2-related factor 2/antioxidant responsive element (Nrf2/ARE) small molecule agonists: luciferase reporter gene qHTS assay in human keratinocytes (AID 1919969); note: nearly all actives have a fitted effect of over 35% in size; note: potency is the fitted concentration of half-maximal effect
[3] = molecular target: Gonadotropin-releasing hormone receptor (Homo sapiens) (UniProt P30968); assay: Human gonadotropin-releasing hormone receptor (GnRHR) small molecule agonists, calcium flux assay in GnRHR-HEK293 cells (AID 1920063); note: nearly all actives have a fitted effect of over 35% in size
Method in brief: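 Intracellular calcium rise is the read-out: engineered human GnRHR HEK293 cells, dye-loaded, are exposed to DMSO-dissolved compounds and fluorescence at Ex/Em 480/540 is tracked for 3 min.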

[4] = molecular target: KiSS-1 receptor (Homo sapiens) (UniProt Q969F8); assay: Human kisspeptin (KISS1R) small molecule agonists, calcium flux assay in KISS1R-HEK293 cells (AID 1920064; active = well fitted curve in the direction sought with a large enough effect in the repeat runs; an effect the other way counts as inactive or inconclusive)
Method in brief: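 Concentration-response testing used 15 concentrations in triplicate on human KISS1R-expressing HEK293 cells. Calcium-dependent fluorescence (Ex/Em 480/540) was followed kinetically for 3 min after compound transfer.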

[5] = G protein-coupled receptor (GPCR) small molecule agonists, calcium flux assay: HEK293 wild type cell line counter screen (AID 1920065)
Method in brief: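 Fluorescence intensity signals activation. After overnight (18 h) culture and a 1 h calcium dye load at 37 C, compounds are added by pin tool and the plate read at 480/540 nm for 3 min in 1 s steps.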

[6] = p53 small molecule agonists, cell-based qHTS assay with human liver microsomes (AID 1963577)
Method in brief: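 Cells carrying a p53-responsive bla reporter were rested 5 h (37 C, 5% CO2) before compound transfer. Human liver microsomes plus NADPH, 0.5 mg/mL final apiece, supplied metabolism during the 16 h 37 C exposure.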

[7] = p53 small molecule agonists, cell-based qHTS assay with human liver microsomes: qHTS cell viability counter screen (AID 1963579); note: nearly all actives have a fitted effect of over 45% in size; note: potency is the fitted concentration of half-maximal effect
Method in brief: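 Seed p53RE-bla cells at 4,000 per well; incubate 5 h at 37 C; add compound, human liver microsomes and NADPH; incubate 16 h at 37 C; add CellTiter-Glo; after 30 min at room temperature, read luminescence.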

[8] = p53 small molecule agonists, cell-based qHTS assay with rat liver microsomes: qHTS cell viability counter screen (AID 1963580); note: nearly all actives have a fitted effect of over 45% in size; note: potency is the fitted concentration of half-maximal effect
Method in brief: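 Luminescent ATP readout (CellTiter-Glo, 30 min at room temperature) reports viability of p53RE-bla HCT-116 cells after 16 h at 37 C with test compounds under metabolic activation by rat liver microsomes and NADPH at 0.5 mg/mL final each.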

[9] = molecular target: 5-hydroxytryptamine receptor 2A (Homo sapiens) (UniProt P28223); assay: 5-hydroxytryptamine receptor 2A (HTR2A) small molecule antagonists, cell-based qHTS assay (AID 1963586); note: nearly all actives have a fitted effect of over 45% in size; note: potency is the fitted concentration of half-maximal effect
Method in brief: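 CHO cells stably expressing human HTR2A were plated for 18 h at 37 C, then loaded with calcium dye for 1 h. Compounds were preincubated 5 min at room temperature before DOI (4 nM solution) was added. Kinetic fluorescence was read for 3 min.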

[10] = molecular target: Muscarinic acetylcholine receptor M1 (Homo sapiens) (UniProt P11229); assay: Cholinergic receptor muscarinic 1 (CHRM1) small molecule antagonists, cell-based qHTS assay (AID 1963588); note: nearly all actives have a fitted effect of over 40% in size; note: potency is the fitted concentration of half-maximal effect
Method in brief: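 Compounds were tested at 15 concentrations in three independent runs. Dye-loaded CHRM1-CHO cells were exposed 5 min at room temperature before stimulation by acetylcholine added at 50nM. Intracellular calcium was read kinetically on FDSS for 3 min.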

[11] = molecular target: Muscarinic acetylcholine receptor M1 (Homo sapiens) (UniProt P11229); assay: Cholinergic receptor muscarinic 1 (CHRM1) small molecule agonists, cell-based qHTS assay (AID 1963589); note: nearly all actives have a fitted effect of over 35% in size
Method in brief: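 Fluorescent calcium dye reports M1 activation in stably transfected CHO cells. Compounds, 15 concentrations, added after 1 h dye loading at 37 C; kinetic reading at 1 sec intervals.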

[12] = molecular target: Beta-2 adrenergic receptor (Homo sapiens) (UniProt P07550); assay: Adrenergic beta2 receptor (ADRB2) small molecule antagonists, cell-based qHTS assay (AID 1963592); note: series mostly up to about 92 µM; nearly all actives have a fitted effect of over 50% in size
Method in brief: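 Assay format: CHO-ADRB2 cells, 18-20hr seeding at 37C/5% CO2, then compound plus 1nM isoproterenol agonist mix for 0.5hr RT. Homogeneous time-resolved fluorescence cAMP detection after 1hr, expressed as 665/615 nm ratio.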

[13] = molecular target: D(2) dopamine receptor (Homo sapiens) (UniProt P14416); assay: Dopamine D2 receptor (DRD2) small molecule agonists, cell-based qHTS assay (AID 1963594); note: nearly all actives have a fitted effect of over 35% in size
Method in brief: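 HEK293 cells stably expressing DRD2 were cultured 24 h at 37 C, then given Ro20-1724 (0.1 mM final) and compounds for 10 min at room temperature. NKH477 (200nM) was then added for 30 min. cAMP was read by HTRF.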

[14] = molecular target: D(2) dopamine receptor (Homo sapiens) (UniProt P14416); assay: Dopamine D2 receptor (DRD2) small molecule antagonists, cell-based qHTS assay (AID 1963595; active = well fitted inhibition curve with a large enough effect in the signal ratio in the repeat runs, with a control signal flat; the % refers to the signal ratio)
Method in brief: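 Antagonist mode in DRD2-HEK293 cells: after compound addition with 0.1 mM Ro20-1724, cells received quinpirole (12 nM) and NKH477 (200 nM) for 30 min at room temperature; HTRF cAMP read after 1 h detection.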

[15] = molecular target: 5-hydroxytryptamine receptor 2A (Homo sapiens) (UniProt P28223); assay: 5-hydroxytryptamine receptor 2A (HTR2A) small molecule agonists, cell-based qHTS assay (AID 1963587); note: nearly all actives have a fitted effect of over 30% in size
Method in brief: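 HTR2A-CHO cells, plated 18 h at 37 C/5% CO2, dye-loaded 1 h at 37 C; compounds in DMSO added by pin tool (agonist mode). Intracellular calcium flux read as kinetic fluorescence on FDSS over 2 min at 1 s intervals.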

[16] = p53 small molecule agonists, cell-based qHTS assay with rat liver microsomes (AID 1963578)
Method in brief: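 Fluorescence from a beta-lactamase reporter under a p53 response element was measured after cells had been incubated 16 h at 37 C with test compound and rat liver microsomes plus NADPH (0.5 mg/mL final each).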

[17] = p53 small molecule agonists, cell-based qHTS assay: qHTS cell viability counter screen (AID 1963581); note: nearly all actives have a fitted effect of over 45% in size
Method in brief: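 Luminescence from CellTiter-Glo, reflecting ATP content, serves as the cytotoxicity measure; it is taken after the 2 h reporter substrate step in HCT-116 p53RE-bla cells dosed for 16 h at 37 C.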

[18] = p53 small molecule agonists, cell-based qHTS assay (AID 1963582; active = well fitted activation curve with a large enough effect in the signal ratio in the repeat runs, not every such curve was filed as active; the % refers to the signal ratio)
Method in brief: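 After plating, p53RE-bla cells sat 5 h in the incubator; compounds or DMSO vehicle were pinned in; a 16 h incubation at 37 C followed; FRET substrate was added and, 2 h later at RT, fluorescence was measured.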

[19] = cAMP Responsive Elements (CRE) small molecule antagonists, cell-based qHTS assay (AID 1963591; active = well fitted inhibition curve with a large enough effect in the signal ratio in the repeat runs, not every such curve was filed as active; the % refers to the signal ratio)
Method in brief: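 Stimulation used NKH477 at a final 0.25 uM for 3 h in compound-treated CRE-bla HEK293T cells, seeded 18 h beforehand. Reporter activity was measured with LiveBLAzer B/G FRET substrate after 2 h at room temperature.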

[20] = cAMP Responsive Elements (CRE) small molecule agonists, cell-based qHTS assay (AID 1963590)
Method in brief: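 Compound exposure lasted 3 h at 37 C/5% CO2 in CRE-bla HEK 293T cells grown in assay medium with 10% dialyzed FBS and 25 mM HEPES. Reporter signal came from LiveBLAzer B/G FRET substrate, 2 h, room temperature.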
% is set by controls: 0 for no effect and ±100 for the full control effect.

Chain of Muscarinic acetylcholine receptor M1 (Homo sapiens) (P11229 whole entry, looked up): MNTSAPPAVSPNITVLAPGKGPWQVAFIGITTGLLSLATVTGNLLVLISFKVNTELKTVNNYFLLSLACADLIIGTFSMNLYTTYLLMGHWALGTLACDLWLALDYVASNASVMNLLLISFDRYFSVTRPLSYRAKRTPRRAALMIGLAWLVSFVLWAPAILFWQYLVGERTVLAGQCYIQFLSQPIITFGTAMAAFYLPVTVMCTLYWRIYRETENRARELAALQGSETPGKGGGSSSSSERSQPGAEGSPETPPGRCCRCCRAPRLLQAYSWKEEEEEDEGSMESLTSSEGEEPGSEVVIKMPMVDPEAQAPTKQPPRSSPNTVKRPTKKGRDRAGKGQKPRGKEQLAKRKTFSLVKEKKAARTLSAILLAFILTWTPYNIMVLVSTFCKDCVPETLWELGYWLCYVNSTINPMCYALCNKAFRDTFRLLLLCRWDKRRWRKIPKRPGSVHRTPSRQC
Chain of 5-hydroxytryptamine receptor 2A (Homo sapiens) (P28223 whole entry, looked up): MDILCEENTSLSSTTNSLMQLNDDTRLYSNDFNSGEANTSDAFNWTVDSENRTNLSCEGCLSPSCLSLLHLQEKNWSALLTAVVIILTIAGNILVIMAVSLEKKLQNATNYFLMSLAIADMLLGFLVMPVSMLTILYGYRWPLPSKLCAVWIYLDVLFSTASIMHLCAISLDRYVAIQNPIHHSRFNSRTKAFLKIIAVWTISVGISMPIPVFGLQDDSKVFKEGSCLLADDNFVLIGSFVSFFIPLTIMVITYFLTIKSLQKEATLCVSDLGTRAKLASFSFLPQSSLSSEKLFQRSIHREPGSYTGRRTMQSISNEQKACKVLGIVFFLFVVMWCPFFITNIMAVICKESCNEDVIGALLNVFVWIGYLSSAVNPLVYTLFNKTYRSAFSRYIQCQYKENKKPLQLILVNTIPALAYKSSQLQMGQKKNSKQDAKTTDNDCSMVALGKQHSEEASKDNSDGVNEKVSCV
Chain of Gonadotropin-releasing hormone receptor (Homo sapiens) (P30968 whole entry, looked up): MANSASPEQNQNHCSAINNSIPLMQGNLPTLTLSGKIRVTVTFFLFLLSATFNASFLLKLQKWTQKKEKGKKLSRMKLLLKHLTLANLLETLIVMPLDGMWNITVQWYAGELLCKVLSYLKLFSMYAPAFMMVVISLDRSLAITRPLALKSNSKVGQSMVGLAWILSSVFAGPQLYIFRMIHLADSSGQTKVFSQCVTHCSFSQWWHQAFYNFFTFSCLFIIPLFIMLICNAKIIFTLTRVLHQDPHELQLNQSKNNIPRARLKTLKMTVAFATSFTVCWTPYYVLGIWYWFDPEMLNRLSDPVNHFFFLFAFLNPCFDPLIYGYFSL
Chain of KiSS-1 receptor (Homo sapiens) (Q969F8 whole entry, looked up): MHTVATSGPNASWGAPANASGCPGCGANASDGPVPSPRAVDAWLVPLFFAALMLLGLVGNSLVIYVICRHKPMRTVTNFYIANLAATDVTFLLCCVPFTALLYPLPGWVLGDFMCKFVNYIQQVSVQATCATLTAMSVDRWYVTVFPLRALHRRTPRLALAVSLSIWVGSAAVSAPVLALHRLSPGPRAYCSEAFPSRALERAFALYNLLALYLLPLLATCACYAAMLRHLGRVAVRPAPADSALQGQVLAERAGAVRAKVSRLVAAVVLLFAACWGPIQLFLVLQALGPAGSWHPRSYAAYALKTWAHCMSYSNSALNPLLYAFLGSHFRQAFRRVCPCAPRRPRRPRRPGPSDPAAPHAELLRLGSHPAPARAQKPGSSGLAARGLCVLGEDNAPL
Chain of Beta-2 adrenergic receptor (Homo sapiens) (P07550 whole entry, looked up): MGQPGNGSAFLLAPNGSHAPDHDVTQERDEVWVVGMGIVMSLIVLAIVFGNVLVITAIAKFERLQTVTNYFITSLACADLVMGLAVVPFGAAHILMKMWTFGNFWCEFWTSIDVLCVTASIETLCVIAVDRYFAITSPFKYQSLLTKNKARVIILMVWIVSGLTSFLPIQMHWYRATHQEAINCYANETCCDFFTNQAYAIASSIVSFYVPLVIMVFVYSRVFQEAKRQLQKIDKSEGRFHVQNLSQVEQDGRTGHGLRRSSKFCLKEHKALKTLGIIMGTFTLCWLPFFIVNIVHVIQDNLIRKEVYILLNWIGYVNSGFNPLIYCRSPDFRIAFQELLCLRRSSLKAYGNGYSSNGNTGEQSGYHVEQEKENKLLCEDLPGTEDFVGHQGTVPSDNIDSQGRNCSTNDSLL
Chain of D(2) dopamine receptor (Homo sapiens) (P14416 whole entry, looked up): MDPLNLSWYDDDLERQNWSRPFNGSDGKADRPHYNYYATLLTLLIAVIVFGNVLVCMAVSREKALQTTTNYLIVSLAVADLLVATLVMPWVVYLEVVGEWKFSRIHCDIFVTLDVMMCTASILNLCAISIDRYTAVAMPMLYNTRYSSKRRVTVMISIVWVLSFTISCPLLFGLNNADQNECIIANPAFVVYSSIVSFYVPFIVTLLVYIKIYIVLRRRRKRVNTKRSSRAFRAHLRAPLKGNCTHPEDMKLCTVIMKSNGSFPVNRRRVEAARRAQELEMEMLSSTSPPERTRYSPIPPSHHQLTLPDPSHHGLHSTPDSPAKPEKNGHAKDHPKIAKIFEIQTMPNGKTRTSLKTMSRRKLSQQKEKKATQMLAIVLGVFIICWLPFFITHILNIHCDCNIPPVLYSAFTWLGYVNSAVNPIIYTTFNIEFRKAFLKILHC

Cn1cc(C2=C(c3cn(C4CCN(Cc5ccccn5)CC4)c4ccccc34)C(=O)NC2=O)c2ccccc21
inactive: Potency [2] | Potency [3] | Potency [4] | Potency [5] | Potency [6] | Potency [7] | Potency [8] | Potency [9] | Potency [10] | Potency [11] | Potency [12] | Potency [13] | Potency [14]
active: Potency [1] 4.22 µM

O=C(Nc1ccccc1-c1ccc(Cl)cc1)c1cccnc1Cl
inactive: Potency [1] | Potency [3] | Potency [4] | Potency [5] | Potency [6] | Potency [15] | Potency [11] | Potency [14]
active: Potency [2] 68.6 µM

O=C(O)COc1ccc(Cl)cc1
inactive: Potency [1] | Potency [2] | Potency [3] | Potency [4] | Potency [5] | Potency [16] | Potency [7] | Potency [8] | Potency [17] | Potency [18] | Potency [15] | Potency [10] | Potency [11] | Potency [12] | Potency [13] | Potency [14]

Oc1cc(Cl)c(Cl)c(Cl)c1Cl
active: Potency [1] 53.2 µM | Potency [2] 53.2 µM | Potency [7] 17.8 µM | Potency [8] 17.8 µM
inactive: Potency [3] | Potency [4] | Potency [5] | Potency [6] | Potency [9] | Potency [15] | Potency [11] | Potency [13] | Potency [14]

CC(C)NCC(O)c1ccccc1Cl (stereo not drawn)
inactive: Potency [1] | Potency [2] | Potency [3] | Potency [4] | Potency [5] | Potency [6] | Potency [7] | Potency [17] | Potency [18] | Potency [19] | Potency [12] | Potency [13] | Potency [14]

[Cl][Sb]([Cl])[Cl]
inactive: Potency [1] | Potency [3] | Potency [4] | Potency [5] | Potency [16] | Potency [7] | Potency [8] | Potency [17] | Potency [18] | Potency [9] | Potency [15] | Potency [10] | Potency [11] | Potency [20] | Potency [19] | Potency [12] | Potency [14]
active: Potency [2] 27.3 µM

Clc1c(Cl)c(Cl)c(Cl)c(Cl)c1Cl
inactive: activity change, negative = cytotoxicity [1] 1.8% [at 8.39 µM] | activity, positive = activation [2] 1.26% [at 8.39 µM] | activity change [3] -0.0134% [at 5.22 µM, hits give high values] | activation [4] 2.59% [at 6.97 µM] | activation [5] 0.0562% [at 5.23 µM] | activation [16] -0.077% [at 5.99 µM] | activity change, negative = cytotoxicity [7] -8.08% [at 5.99 µM] | activity change, negative = cytotoxicity [8] 3.81% [at 5.99 µM] | activity change, negative = cytotoxicity [17] 19.3% [at 5.99 µM] | activity, negative = inhibition [9] 3.79% [at 5.62 µM] | activation [15] -3.36% [at 7.02 µM] | activity, negative = inhibition [10] 4.33% [at 5.58 µM] | activation [11] 0.839% [at 6.97 µM] | activation [20] 0.371% [at 8.39 µM] | activity change, negative = inhibition [19] -9.17% [at 8.39 µM] | activity change, negative = inhibition [12] -5.22% [at 8.39 µM] | activation [13] -1.37% [at 8.39 µM] | activity change, negative = inhibition [14] -2.06% [at 8.38 µM]

Clc1ccc(CCC(Cn2ccnc2)Sc2c(Cl)cccc2Cl)cc1 (stereo not drawn)
inactive: Potency [3] | Potency [4] | Potency [5] | Potency [6] | Potency [7] | Potency [8] | Potency [15] | Potency [10] | Potency [11] | Potency [12] | Potency [13]
active: Potency [1] 29.8 µM | Potency [2] 13.3 µM

OC(c1ccccc1)(c1ccccc1)C1CCNCC1
active: Potency [10] 4.6 µM
inactive: Potency [1] | Potency [2] | Potency [3] | Potency [4] | Potency [5] | Potency [6] | Potency [8] | Potency [18] | Potency [15] | Potency [11] | Potency [20] | Potency [19] | Potency [12] | Potency [13] | Potency [14]

CC(=O)OC1(c2ccccc2)CCN(CCc2ccccc2)CC1
inactive: Potency [1] | Potency [2] | Potency [3] | Potency [4] | Potency [5] | Potency [16] | Potency [7] | Potency [8] | Potency [17] | Potency [18] | Potency [15] | Potency [10] | Potency [11] | Potency [19] | Potency [12] | Potency [13] | Potency [14]
active: Potency [9] 9.65 µM

ClC(Cl)=C(Cl)Cl
inactive: Potency [1] | Potency [2] | Potency [3] | Potency [4] | Potency [5] | Potency [16] | Potency [7] | Potency [8] | Potency [17] | Potency [18] | Potency [15] | Potency [10] | Potency [11] | Potency [20] | Potency [19] | Potency [12] | Potency [13] | Potency [14]

CN1CCN(C(=O)O[C@H]2c3nccnc3C(=O)N2c2ccc(Cl)cn2)CC1
inactive: Potency [1] | Potency [2] | Potency [3] | Potency [4] | Potency [5] | Potency [6] | Potency [8] | Potency [17] | Potency [9] | Potency [10] | Potency [11] | Potency [19] | Potency [12] | Potency [14]

CCC1COC(Cn2cncn2)(c2ccc(Cl)cc2Cl)O1 (stereo not drawn)
inactive: Potency [1] | Potency [2] | Potency [3] | Potency [4] | Potency [5] | Potency [16] | Potency [7] | Potency [8] | Potency [17] | Potency [18] | Potency [9] | Potency [15] | Potency [10] | Potency [11] | Potency [13] | Potency [14]

CO/N=C(/C1=NOCCO1)c1ccccc1Oc1ncnc(Oc2ccccc2Cl)c1F
inactive: Potency [1] | Potency [2] | Potency [3] | Potency [4] | Potency [5] | Potency [16] | Potency [7] | Potency [8] | Potency [15] | Potency [10] | Potency [11] | Potency [19]

CN(C)[C@@H]1C(=O)C(C(N)=O)=C(O)[C@@]2(O)C(=O)C3=C(O)c4c(O)ccc(Cl)c4[C@@](C)(O)[C@H]3C[C@@H]12
inactive: Potency [1] | Potency [2] | Potency [3] | Potency [4] | Potency [5] | Potency [16] | Potency [7] | Potency [8] | Potency [13] | Potency [14]
